Laboratory results taken from the supplement of paper PMC9694430.
Where a name gives a salt, the structure may show the parent alone.

Key:
Experiment in all cases: thermal shift delta Tm vs DMSO control; higher = stronger stabilization (binding)
Details in all cases: 12.5 µM; protein concentration 2 µM
LOC_OS01G01410-cb001 = tested on: LOC_OS01G01410-cb001
Procedure, shortened: (§1)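 Rice kinase domain constructs were expressed in E. coli, purified, and tested by differential scanning fluorimetry with compound added in DMSO. Each well of a 96-well plate held 19.5 μl of 2 μM kinase in 100 mM potassium phosphate pH 7.5, 150 mM NaCl, 10% glycerol and 5 × SYPRO Orange, and fluorescence was read from 25°C to 95°C at 0.05°C/s. The melting temperature shift is the mean of triplicates, taken against protein with DMSO alone after Boltzmann fitting.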

LOC_OS01G02750-cb003 = tested on: LOC_OS01G02750-cb003
Procedure, shortened: as §1

LOC_OS01G10900-cb004 = tested on: LOC_OS01G10900-cb004
Procedure, shortened: as §1

LOC_OS01G13800-cb001 = tested on: LOC_OS01G13800-cb001
Procedure, shortened: as §1

LOC_OS01G14860-cb001 = tested on: LOC_OS01G14860-cb001
Procedure, shortened: as §1

LOC_OS01G21960-cb002 = tested on: LOC_OS01G21960-cb002
Procedure, shortened: as §1

LOC_OS01G39600-cb002 = tested on: LOC_OS01G39600-cb002
Procedure, shortened: as §1

LOC_OS01G48390-cb002 = tested on: LOC_OS01G48390-cb002
Procedure, shortened: as §1

LOC_OS01G51400-cb002 = tested on: LOC_OS01G51400-cb002
Procedure, shortened: as §1

LOC_OS01G52050-cb004 = tested on: T1, LOC_OS01G52050-cb004
T1 sequence (whole entry): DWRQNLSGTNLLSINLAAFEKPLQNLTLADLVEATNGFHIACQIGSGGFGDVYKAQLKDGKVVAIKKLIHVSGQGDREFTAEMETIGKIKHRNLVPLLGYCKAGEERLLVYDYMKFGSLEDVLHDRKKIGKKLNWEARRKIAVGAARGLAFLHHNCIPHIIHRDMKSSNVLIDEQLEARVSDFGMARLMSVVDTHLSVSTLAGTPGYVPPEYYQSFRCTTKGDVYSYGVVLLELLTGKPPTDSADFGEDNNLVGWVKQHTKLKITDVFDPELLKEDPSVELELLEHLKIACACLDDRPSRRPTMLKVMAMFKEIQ
Procedure, shortened: as §1

Row | SMILES | thermal shift delta Tm (LOC_OS01G01410-cb001) [°C] | thermal shift delta Tm (LOC_OS01G02750-cb003) [°C] | thermal shift delta Tm (LOC_OS01G10900-cb004) [°C] | thermal shift delta Tm (LOC_OS01G13800-cb001) [°C] | thermal shift delta Tm (LOC_OS01G14860-cb001) [°C] | thermal shift delta Tm (LOC_OS01G21960-cb002) [°C] | thermal shift delta Tm (LOC_OS01G39600-cb002) [°C] | thermal shift delta Tm (LOC_OS01G48390-cb002) [°C] | thermal shift delta Tm (LOC_OS01G51400-cb002) [°C] | thermal shift delta Tm (LOC_OS01G52050-cb004) [°C]
1 | N#Cc1ccc2ncnc(NCCc3ccccc3)c2c1 [Senexin A] | 1.49 | 1.5 | 0.41 | 0.25 | 0.78 | 0.95 | 0.66 | 0.42 | 0.41 | 2.96
2 | COc1cc(CCc2cc(NC(=O)c3ccc(N4CC(C)NC(C)C4)cc3)n[nH]2)cc(OC)c1 (stereo not given) | 1.93 | 0.89 | 7.96 | -0.99 | 0.38 | 0.1 | 0.43 | 6.33 | 0.35 | 0
3 | COc1ccc2[nH]cc(/C=C3\C(=O)Nc4ccc(NC(=O)CCN5CCCCC5)cc43)c2c1 | 0.24 | 1.49 | 0.91 | 1.6 | 2.18 | 1.64 | 0.22 | 0.82 | 0.58 | 0.72
4 | CC(C)c1c2cc(-c3ccnc(NC4CCC(NC5CCOCC5)CC4)n3)ccc2nn1C (stereo not given) | 1.15 | 4.38 | 1.83 | -0.3 | 7.15 | 2.64 | 1.1 | 2.74 | 0.39 | 2.13
5 | CC1Oc2cc(cnc2N)-c2c(nn(C)c2C#N)CN(C)C(=O)c2ccc(F)cc21 (stereo not given) | 0.52 | 1.64 | 0.21 | -0.23 | 0.3 | -0.18 | -0.18 | 2.07 | 0.44 | 0.41
6 | Cc1cc2c(F)c(Oc3ncnn4cc(OC[C@@H](C)O)c(C)c34)ccc2[nH]1 | 1.69 | 0.24 | 0.93 | 0.42 | 0.41 | 0.22 | 0.2 | 0.6 | 0 | 0.2
7 | N#C/C(=C(/N)Sc1ccc(N)cc1)c1ccccc1C(F)(F)F | 1.06 | -0.14 | 0.32 | 0.3 | 0.5 | 0.38 | -0.02 | 0.18 | -0.05 | 0.3
8 | O=C(Nc1cnn2ccc(N3CCC[C@@H]3c3cc(F)ccc3F)nc12)N1CC[C@H](O)C1 [Larotrectinib (LOXO-101) sulfate] | -0.1 | 0.5 | 0.8 | 0.17 | 0.39 | 0.24 | -0.28 | 1.09 | -0.18 | 0.04
9 | CC(C)(CO)n1cc(C(=O)c2cncc(NC(=O)Cc3ccc(Cl)cn3)c2)c2cnc(N)nc21 | 0.23 | 0.58 | 0.35 | 0.55 | 0.5 | 0.13 | 0.32 | 0.37 | -0.05 | 2.82
10 | C=CC(=O)N1CCC[C@@H](n2nc(-c3ccc(Oc4ccccc4)cc3)c3c(N)ncnc32)C1 | 0.18 | 0.65 | 0.59 | 0.2 | 0 | 0.24 | 0.74 | 0.52 | 0.21 | 0.5
11 | CC(C)n1nc(-c2cc3cc(O)ccc3[nH]2)c2c(N)ncnc21 [Torkinib (PP242)] | 0.97 | 0.22 | 0.64 | 0.08 | 0.52 | 0.37 | -0.17 | 0.78 | 0.2 | 0.85
12 | COc1cc(Nc2ncc(F)c(Nc3ccc4c(n3)N(COP(=O)(O)O)C(=O)C(C)(C)O4)n2)cc(OC)c1OC [Fostamatinib (R788)] | 1.98 | -0.16 | 0.33 | -0.55 | 4.38 | 3.63 | 9.1 | 0.22 | 0.49 | 6.23
13 | COc1cccc(-c2cc(=O)c3ccccc3o2)c1N | 1.2 | 0.8 | -0.05 | 0.1 | 0.1 | -0.03 | 0.91 | -0.01 | 0.02 | 0.01
14 | CCn1c(-c2nonc2N)nc2cnc(Oc3cccc(NC(=O)c4ccc(OCCN5CCOCC5)cc4)c3)cc21 | 0.15 | 1.24 | 1.47 | 0.89 | 6.06 | 0.9 | 0.75 | 1.02 | 0.31 | 0.93
15 | O=c1cc(N2CCOCC2)oc2c(-c3ccccc3)cccc12 | 1.06 | -0.94 | 3.69 | 0.14 | 0.93 | 0.79 | 0.29 | 1.24 | 0.33 | 0.42
16 | C[C@H](NC(=O)/C(C#N)=C/c1cccc(Br)n1)c1ccccc1 | -1.2 | -2.27 | -0.05 | -0.79 | -1.13 | -0.08 | -1.71 | 0.12 | -1 | -1.36
17 | C=C[C@@](C)(/C=C/c1ccc(O)cc1)CCC=C(C)C [Bakuchiol] | 1 | 1.1 | 1.06 | 0.03 | 0.91 | 0.52 | 0.57 | 0.85 | 0.52 | 3.47
18 | O=c1c(-c2ccc(O)cc2)coc2cc(O)cc(O)c12 [Genistein] | 0.67 | 0.54 | 0.86 | -0.01 | 1.11 | 0.55 | 0.12 | 0.77 | 0.12 | 1.14
19 | C[C@@H](Oc1cc(-n2cnc3ccc(CN4CCN(C)CC4)cc32)sc1C(N)=O)c1ccccc1C(F)(F)F | 0.17 | 0.34 | 3.48 | 0.56 | 0.12 | 1.19 | 0.33 | 0.1 | -0.17 | 0.53
20 | COc1cc2ncnc(Nc3ccc(F)c(Cl)c3)c2cc1NC(=O)/C=C/CN1CCCCC1 | 1.07 | 1.4 | 1.7 | 0.04 | 0.18 | 1.27 | -0.71 | 0.7 | 0.66 | 0.74
